Records with an inconclusive call do not appear. The source made the active and inactive calls. The calls were made as follows: active = hit-call score of the fitted dose curve at least 0.9, where 1 is the maximum; inconclusive = response in the unintended direction; inactive = score below 0.9.
target: human Thyroid Receptor Alpha (TRa), THRA (gene 7067) (UniProt P10827); test: NVS_NR_hTRa_Antagonist: NovaScreen (NVS) Nuclear Receptor Binding Assay for human Thyroid Receptor Alpha Antagonism (TRa) (AID 2283362)
Description: NVS_NR_hTRa_Antagonist is a biochemical, single-readout assay that uses extracted gene-proteins in a cell-free assay. Measurements were taken 1 hour after chemical dosing in a 384-well plate.NVS_NR_hTRa_Antagonist is one of one assay component(s) measured or calculated from the NVS_NR_hTRa_Antagonist assay. It is designed to make measurements of enzyme-linked immunosorbent assay, a form of binding reporter, as detected with chemiluminescence signals by AlphaLISA immunoassay technology.Data from the assay component NVS_NR_hTRa_Antagonist was analyzed into 1 assay endpoint. This assay endpoint, NVS_NR_hTRa_Antagonist, was analyzed in the positive analysis fitting direction relative to DMSO as the negative control and baseline of activity. Using a type of binding reporter, loss-of-signal activity can be used to understand changes in the binding as they relate to the gene THRA. Furthermore, this assay endpoint can be referred to as a primary readout, because the performed assay has only produced 1 assay endpoint. To generalize the intended target to other relatable targets, this assay endpoint is annotated to the nuclear receptor intended target family, where the subfamily is non-steroidal.
Binding assays used specific radioligands (tritiated, iodinated) with non-radioactive competitive displacement ligands in agonist or antagonist protocols (as indicated) and various reference compounds and inhibitors to titrate specific binding to receptors and transporters. Most enzyme assays (CYPs, kinases, phosphatases, proteases, HDACs) used recombinant protein and specific substrates (fluorescence mostly, some colorimetric and radioactive) and inhibitors, followed by a biochemical separation of substrate and product. All assays for the biochemical HTS were initially run in duplicate at a single concentration (10 uM for CYP450 assays and 25 uM for all others). […] Each assay was run with positive and negative controls, and concurrent controls on every plate. The follow-up (secondary) screen tested active chemical-pairs in concentration series, as well as a few additional assays not tested in the primary screen, some selected negative inactives, and several cases re-run in the concentration series for confirmatory purposes.

Chain of human Thyroid Receptor Alpha (TRa), THRA (gene 7067) (P10827 whole entry, looked up): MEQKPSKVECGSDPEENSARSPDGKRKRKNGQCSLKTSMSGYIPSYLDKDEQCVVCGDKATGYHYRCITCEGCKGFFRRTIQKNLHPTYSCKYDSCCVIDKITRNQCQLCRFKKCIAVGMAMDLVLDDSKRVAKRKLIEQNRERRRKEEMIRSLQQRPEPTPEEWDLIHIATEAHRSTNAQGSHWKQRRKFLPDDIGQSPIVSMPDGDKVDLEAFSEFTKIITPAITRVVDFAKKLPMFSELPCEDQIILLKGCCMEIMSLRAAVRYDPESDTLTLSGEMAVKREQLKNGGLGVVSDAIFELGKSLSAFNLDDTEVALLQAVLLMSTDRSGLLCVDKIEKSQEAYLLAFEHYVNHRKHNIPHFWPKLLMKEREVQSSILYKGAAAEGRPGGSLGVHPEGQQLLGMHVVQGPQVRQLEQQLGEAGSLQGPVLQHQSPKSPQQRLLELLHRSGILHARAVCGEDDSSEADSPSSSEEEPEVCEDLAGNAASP

| Structure (SMILES) | outcome | AC50 |
| --- | --- | --- |
| CCOC(=O)C(C)(C)Oc1ccc(Cl)cc1 | inactive | – |
| CC1(C)CC(N=C=O)CC(C)(CN=C=O)C1 (stereo not given) | inactive | – |
| CCOc1ccc2c(c1)C(C)=CC(C)(C)N2 | inactive | – |
| Cc1nc(-c2ccc3c(c2)CCN(CCC2CCC(NC(=O)/C=C/c4ccc(F)cc4)CC2)CC3)no1 (stereo not given) | inactive | – |
| CCCCOC(=O)CCCCCCCCC(=O)OCCCC | inactive | – |
| Oc1ccc2ccccc2c1N=Nc1ccccc1 | inactive | – |
| Cc1cc(NC(=O)C(=O)O)cc(C)c1Oc1ccc(O)c2c1CCC2 | inactive | – |
| Nc1ccc2c(c1)C(=O)c1ccccc1C2=O | inactive | – |
| Cc1ccc2ncccc2c1 | inactive | – |
| Cc1c(C(=O)O)c(O)cc2c1C(=O)c1c(O)c([C@@H]3O[C@H](CO)[C@@H](O)[C@H](O)[C@H]3O)c(O)c(O)c1C2=O | – | 17.3 µM (active) |
